The results in this text go back to PubChem BioAssay (EPA / NIEHS).

Records with an inconclusive call do not appear. The source made the active and inactive calls. How the source made its calls: active means hit-call score of the fitted dose curve at least 0.9, where 1 is the maximum; inconclusive means response in the unintended direction; inactive means score below 0.9.

This assay in a line: TOX21_p53_BLA_p3_viability: Viability Assessment in the Tox21 HCT-116 p53 Agonism Beta-lactamase Assay, Phase 3 (AID 2283593).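 Further: cells exposed to compound for 16 h before reading.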 From the text:
TOX21_p53_BLA_p3 is a cell-based, single-readout assay that uses HCT116, a human intestinal cell line, […] in a 1536-well plate.TOX21_p53_BLA_p3_viability is an assay readout measuring cellular ATP content and detected with CellTiter-Glo Luciferase-coupled ATP quantitation.TOX21_p53_BLA_p3_viability used a type of viability reporter where loss-of-signal activity can be used to understand changes in the cell viability. Furthermore, this assay endpoint can be referred to as a secondary readout, because this assay has produced multiple assay endpoints where this one serves a viability function. To generalize the intended target to other relatable targets, this assay endpoint is annotated to the cell cycle intended target family, where the subfamily is cytotoxicity.
Thawing Method: Place 14 mL of pre-warmed thaw medium into a 15 mL of conical tub. Remove the vial of cells to be thawed from liquid nitrogen and thaw rapidly by placing at 37C in a water bath with gentle agitation for 1-2 minutes. Decontaminate the vial by wiping with 70% ethanol before opening in a biological safety cabinet. Transfer the vial contents drop-wise into 14 mL of thaw medium in a sterile 15-mL conical tub. Centrifuge cells at 900 rpm for 4 minutes and resuspend in thaw medium. Transfer contents to the T75 tissue culture flask containing Thaw Medium and place flask in a humidified 37C/5% CO2 incubator. Switch to growth medium at first passage.Propagation Method: Aspirate medium, rinse once in DPBS, add 0.25% Trypsin/EDTA and swirl to coat the cell evenly. Add an equal volume of Growth Medium to inactivate Trypsin after 2-3 minutes incubation at 37C. Centrifuge cells at 900 rpm for 4 minutes and resuspend in growth medium. Cell should be passage or fed at least twice a week.Assay Protocol: Harvest cells from culture in growth medium and resuspend in assay medium. 2.2 Dispense 4000 cells/5 uL/well into 1536-well black/clear bottom plates using a Multidrop dispenser. After the cells were incubated at 37C for 5 hours, 23 nL of compounds dissolved in DMSO were transferred to the assay plate by a PinTool resulting in a 217-fold dilution. Incubate the plates for 16 hours at 37C, 5% CO2. Add 1 uL of 6X LiveBLAzer FRET B/G (CCF4-AM) Substrate Mixture to each well using a BioRAPTR dispenser and incubate the plates at room temperature for 2 hours. Measure fluorescence intensity at 460 and 530 nm emission and 405 nm excitation by an Envision detector. Data is expressed as the ratio of 460nm/530nm emissions. Add 4 uL of Cell-titer Glo to each well using BioRAPTR and incubate the plates at room temperature for […]. For cell viability readout that measures cytotoxicity, 4 ul/well of CellTiter-Glo reagent was added into the assay plates using a Flying Reagent Dispenser. After 30 min incubation at room temperature, the luminescence intensity in the plates was measured using a ViewLux plate reader.
`O=C1CN(N=Cc2ccc([N+](=O)[O-])o2)C(=O)N1`: the result was inactive.
To `CCCCC(CC)C(=O)OCCOCCOCCOC(=O)C(CC)CCCC` (configuration not stated) belongs “inactive”; to `CC(C)c1nnc2ccc(-c3ocnc3-c3cc(F)ccc3F)cn12`, “inactive”.
For the compound `NC(=O)NN=Cc1ccc([N+](=O)[O-])o1`, the compound was called inactive.
For `c1ccc(C(O[C@@H]2CCCN(CCc3ccc4c(c3)OCO4)C2)c2ccccc2)cc1`, the result was inactive.
`CCCc1ccccc1`: the result was inactive.
With `C[C@]12C=CC(=O)C=C1CC[C@H]1[C@@H]3C[C@@H](O)[C@](O)(C(=O)CO)[C@@]3(C)C[C@H](O)[C@@]12F`, the compound was classed as inactive.
`CCCCCCCCCCCCCCCCOS(=O)(=O)O`: the result was inactive.
Regarding `OCCOCCOCCO`, the call was inactive.
On to `C=CN1CCCC1=O`, for which the call was inactive.
Consider `OC(CCl)CCl`, for which the compound was classed as inactive.
On to `Cc1cccc(O)c1C`, for which the call was inactive.
On to `OCc1c[nH]c2ccccc12`, for which the outcome was inactive.
For `CCCCOC(=O)c1ccccc1`, the outcome was inactive.
For `c1ccc2cc3ccccc3cc2c1`, the outcome was inactive.
Regarding `S=P(N1CC1)(N1CC1)N1CC1`, the outcome was inactive.
As for `c1ccc2ncccc2c1`, the result was inactive.
Turning to `NNC(=O)c1ccncc1`, the call was inactive.
For the compound `CCCCCCCC/C=C\CCCCCCCC(=O)OC[C@@H](O)[C@H]1OC[C@H](O)[C@H]1O`, the outcome was inactive.
To `O=C(N[C@H](CO)[C@H](O)c1ccc([N+](=O)[O-])cc1)C(Cl)Cl` belongs “inactive”.
`OC(Cn1cncn1)(Cn1cncn1)c1ccc(F)cc1F`: the call was inactive.
With `CCc1cccc(CC)c1N`, the call was inactive.
`CCn1nc(C)c2c1C(=O)NCC(c1ccc(O)cc1)=N2`: the compound was called inactive.
In the case of `CC(=O)c1ccccc1`, the call was inactive.
To `CCCCCCCCCCCCCCO` belongs “inactive”; to `CCc1ccc(O)c(C(C)(C)C)c1`, “inactive”.
Consider `CCOC(N)=O`, for which the call was inactive.
